The record followed here is the supplement of paper PMC12669797.

Values joined by “and” are separate entries in the source; they are usually repeats but may differ in a detail not shown here. Equal values may be shown once. Where a name gives a salt, the structure may show the parent alone. ± gives the standard deviation of the averaged measurements.

The test system of one assay is ES2. Kind of assay: cell viability relative to DMSO control (MTS) (fraction of DMSO control); higher = more viable cells / less growth inhibition. The following applies: 10 µM; 48 h. An outline of the steps:
(§1)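 A 367-compound […] library was tested at a final concentration of 10 µM on TOV-21G and ES2 clear cell carcinoma cells (5000 cells per well, 96-well plates, pre-grown 24 h), with control wells receiving vehicle only. Following 48 h of exposure, CellTiter 96 AQueous One Solution was used as the manufacturer directs. This MTS assay gives cell viability as a fraction of the vehicle control.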
Take `COc1cc([C@@H]2c3cc4c(cc3[C@@H](O[C@@H]3O[C@@H]5CO[C@@H](C)O[C@H]5[C@H](O)[C@H]3O)[C@H]3COC(=O)[C@H]23)OCO4)cc(OC)c1O` [Etoposide (VP-16)]: the cell viability is 0.655.

`CC(C)[C@H](CO)Nc1nc(Nc2cccc(Cl)c2)c2ncn(C(C)C)c2n1` [Purvalanol A] gave a cell viability of 0.815.

Regarding `C[n+]1cc2c3c(ccc2c2ccc4cc5c(cc4c21)OCO5)OCO3` [Sanguinarine], the cell viability is 0.385.

Consider `CC(C)[C@H](CO)Nc1nc(Nc2cccc(Cl)c2)c2ncn(C(C)C)c2n1` [purvalanol A], for which the cell viability turned out to be 0.657.

The molecule `Cc1ccc(NC(=O)c2cccc(N(C)C)c2)cc1NC(=O)c1ccc(O)cc1` showed a cell viability of 0.951.

In turn, `CC(=N)NCc1cccc(CN)c1` displayed a cell viability of 1.15.

`CC(C)(C)c1cc(O)ccc1O` [t-Butylhydroquinone (BHQ)] had a cell viability of 0.939.

As to `CC(C)c1cc(/C=C(\C#N)C(=O)NCCCc2ccccc2)cc(C(C)C)c1O`, the cell viability worked out at 1.3 ± 0.21.

Take `O=[N+]([O-])c1ccc(-c2nc(-c3ccc(F)cc3)c(-c3ccncc3)[nH]2)cc1`: the cell viability was 0.835.

Take `CC(ONC(=O)c1cc(C(F)(F)F)cc(C(F)(F)F)c1)C(=O)Nc1ccc(Cl)cc1` (configuration not stated): the cell viability came to 1.24.

For `CC[C@H](C)C(=O)O[C@H]1C[C@@H](C)C=C2C=C[C@H](C)[C@H](CC[C@@H]3C[C@@H](O)CC(=O)O3)[C@H]21` [Lovastatin], the cell viability is 0.595.

Turning to `Cc1ccc(-c2cn3c4c(sc3n2)CCCC4)cc1` [Pifithrin-a (cyclic)], the cell viability amounted to 1.03.

Regarding `Oc1c2ccccc2c2c3c(cccc13)N=N2`, the cell viability was found to be 0.721 ± 0.32.

For the molecule `CS(=O)(=O)Nc1ccc([N+](=O)[O-])cc1OC1CCCCC1`, the cell viability is 0.933.

`Cc1c[nH]c(/C=C2\C(=O)Nc3ccccc32)c1CCC(=O)O` returned a cell viability of 1.1.

Take `CC(C)C[C@H](NC(=O)[C@H](Cc1ccccc1)NC(=O)c1cnccn1)B(O)O` [bortezomib]: the cell viability was 0.302.

In the case of `CC1=C(/C=C/C(C)=C/C=C/C(C)=C/C(=O)O)C(C)(C)CCC1` [tretinoin], the cell viability came to 1.01.

Turning to `COC(=O)C1=C(C)NC(C)=C(C(=O)OC)C1c1ccccc1[N+](=O)[O-]` [Nifedipine], the cell viability worked out at 0.911.

As for `Fc1ccc(Cl)cc1-c1nc(Nc2ccncc2)c2nccnc2n1`, the cell viability amounted to 0.645.

Consider `N#CC(=C(/N)Sc1ccccc1N)/C(C#N)=C(/N)Sc1ccccc1N`, for which the cell viability was 0.685 and 0.748.

Consider `CCCCCCCCCCC[C@@H](C[C@@H]1OC(=O)[C@H]1CCCCCC)OC(=O)[C@H](CC(C)C)NC=O` [orlistat], for which the cell viability came out at 1.08.

`Cc1ncc2ccccc2c1C#N` [4-cyano-3-methylisoquinoline] registered a cell viability of 1.01.

In the case of `COc1cc2c(NC3CCN(C(C)C)CC3)nc(C3CCCCC3)nc2cc1OCCCN1CCCC1`, the cell viability stood at 0.337.

Consider `NS(=O)(=O)c1ccc(Nc2nc(OCC3CCCCC3)c3[nH]cnc3n2)cc1`, for which the cell viability is 0.699.

For `CC(C)C(C(=O)O)N1C(=O)C(=Cc2ccc(Br)cc2)SC1=S` (configuration not stated), the cell viability amounted to 1.11.

With `CN(C)CCCN1c2ccccc2Sc2ccc(Cl)cc21` [chlorpromazine hydrochloride], the cell viability turned out to be 0.947.

The molecule `NC1=N/C(=C2/CCNC(=O)c3[nH]ccc32)C(=O)N1` [Debromohymenialdisine (DBH)] showed a cell viability of 1.25.

The molecule `N#CC[C@H](C1CCCC1)n1cc(-c2ncnc3[nH]ccc23)cn1` [Ruxolitinib] yielded a cell viability of 0.979.

Regarding `CSCC[C@H](NC(=O)c1ccc(NC[C@@H](N)CS)cc1-c1ccccc1)C(=O)O`, the cell viability amounted to 1.55.

Molecule `CNCc1ccc(-c2[nH]c3cc(F)cc4c3c2CCNC4=O)cc1` gave a cell viability of 0.686.

For `Cc1cccc(-c2nn(C(=S)Nc3ccccc3)cc2-c2ccnc3ccccc23)n1`, the cell viability came out at 0.872.

The molecule `O=c1c(-c2ccc(O)cc2)coc2cc(O)cc(O)c12` [Genistein] displayed a cell viability of 1.31.

For `COc1nccc(-c2c(-c3ccc(F)cc3)ncn2C2CCC(O)CC2)n1` (configuration not stated), the cell viability was 1.14.

In turn, `Nc1cccc(-c2cc3c(Oc4cccc(O)c4)ncnc3[nH]2)c1` came in with a cell viability of 0.586.

Turning to `CC(/C=C/C(=O)NO)=C\[C@@H](C)C(=O)c1ccc(N(C)C)cc1` [Trichostatin A], the cell viability was determined as 0.343.

`C[C@@H]1C[C@H]2O[C@@H]2/C=C\C=C\C(=O)Cc2c(Cl)c(O)cc(O)c2C(=O)O1` [radicicol] gave a cell viability of 0.409.

The subject of the next assay is TOV-21G. Described as above. The following applies: 10 µM; 48 h. An outline of the steps: as §1
The molecule `COc1cc([C@@H]2c3cc4c(cc3[C@@H](O[C@@H]3O[C@@H]5CO[C@@H](C)O[C@H]5[C@H](O)[C@H]3O)[C@H]3COC(=O)[C@H]23)OCO4)cc(OC)c1O` [Etoposide (VP-16)] had a cell viability of 0.658.

Take `CC(C)[C@H](CO)Nc1nc(Nc2cccc(Cl)c2)c2ncn(C(C)C)c2n1` [Purvalanol A]: the cell viability was 0.652.

The molecule `C[n+]1cc2c3c(ccc2c2ccc4cc5c(cc4c21)OCO5)OCO3` [Sanguinarine] yielded a cell viability of 0.253.

Take `CC(C)[C@H](CO)Nc1nc(Nc2cccc(Cl)c2)c2ncn(C(C)C)c2n1` [purvalanol A]: the cell viability is 0.607.

Molecule `Cc1ccc(NC(=O)c2cccc(N(C)C)c2)cc1NC(=O)c1ccc(O)cc1` returned a cell viability of 0.888.

`CC(=N)NCc1cccc(CN)c1` showed a cell viability of 0.992.

Turning to `CC(C)(C)c1cc(O)ccc1O` [t-Butylhydroquinone (BHQ)], the cell viability worked out at 1.11.

On to `CC(C)c1cc(/C=C(\C#N)C(=O)NCCCc2ccccc2)cc(C(C)C)c1O`, for which the cell viability turned out to be 0.938 ± 0.063.

As for `O=[N+]([O-])c1ccc(-c2nc(-c3ccc(F)cc3)c(-c3ccncc3)[nH]2)cc1`, the cell viability turned out to be 0.976.

Molecule `CC(ONC(=O)c1cc(C(F)(F)F)cc(C(F)(F)F)c1)C(=O)Nc1ccc(Cl)cc1` (configuration not stated) had a cell viability of 1.21.

In turn, `CC[C@H](C)C(=O)O[C@H]1C[C@@H](C)C=C2C=C[C@H](C)[C@H](CC[C@@H]3C[C@@H](O)CC(=O)O3)[C@H]21` [Lovastatin] displayed a cell viability of 0.792.

`Cc1ccc(-c2cn3c4c(sc3n2)CCCC4)cc1` [Pifithrin-a (cyclic)]: the cell viability is 1.11.

The molecule `Oc1c2ccccc2c2c3c(cccc13)N=N2` came in with a cell viability of 0.65 ± 0.023.

`CS(=O)(=O)Nc1ccc([N+](=O)[O-])cc1OC1CCCCC1` registered a cell viability of 1.02.

For `Cc1c[nH]c(/C=C2\C(=O)Nc3ccccc32)c1CCC(=O)O`, the cell viability is 1.08.

Turning to `CC(C)C[C@H](NC(=O)[C@H](Cc1ccccc1)NC(=O)c1cnccn1)B(O)O` [bortezomib], the cell viability turned out to be 0.432.

`CC1=C(/C=C/C(C)=C/C=C/C(C)=C/C(=O)O)C(C)(C)CCC1` [tretinoin] had a cell viability of 1.51.

`COC(=O)C1=C(C)NC(C)=C(C(=O)OC)C1c1ccccc1[N+](=O)[O-]` [Nifedipine] yielded a cell viability of 0.741.

As for `Fc1ccc(Cl)cc1-c1nc(Nc2ccncc2)c2nccnc2n1`, the cell viability was determined as 1.08.

Regarding `N#CC(=C(/N)Sc1ccccc1N)/C(C#N)=C(/N)Sc1ccccc1N`, the cell viability is 0.824 and 1.02.

The molecule `CCCCCCCCCCC[C@@H](C[C@@H]1OC(=O)[C@H]1CCCCCC)OC(=O)[C@H](CC(C)C)NC=O` [orlistat] yielded a cell viability of 1.14.

The molecule `Cc1ncc2ccccc2c1C#N` [4-cyano-3-methylisoquinoline] displayed a cell viability of 1.

As to `COc1cc2c(NC3CCN(C(C)C)CC3)nc(C3CCCCC3)nc2cc1OCCCN1CCCC1`, the cell viability was found to be 0.486.

For `NS(=O)(=O)c1ccc(Nc2nc(OCC3CCCCC3)c3[nH]cnc3n2)cc1`, the cell viability was 0.784.

The molecule `CC(C)C(C(=O)O)N1C(=O)C(=Cc2ccc(Br)cc2)SC1=S` (configuration not stated) showed a cell viability of 1.16.

The molecule `CN(C)CCCN1c2ccccc2Sc2ccc(Cl)cc21` [chlorpromazine hydrochloride] gave a cell viability of 0.868.

As to `NC1=N/C(=C2/CCNC(=O)c3[nH]ccc32)C(=O)N1` [Debromohymenialdisine (DBH)], the cell viability stood at 1.12.

On to `N#CC[C@H](C1CCCC1)n1cc(-c2ncnc3[nH]ccc23)cn1` [Ruxolitinib], for which the cell viability came out at 0.776.

For `CSCC[C@H](NC(=O)c1ccc(NC[C@@H](N)CS)cc1-c1ccccc1)C(=O)O`, the cell viability was 1.

Molecule `CNCc1ccc(-c2[nH]c3cc(F)cc4c3c2CCNC4=O)cc1` had a cell viability of 0.746.

Molecule `Cc1cccc(-c2nn(C(=S)Nc3ccccc3)cc2-c2ccnc3ccccc23)n1` showed a cell viability of 1.01.

With `O=c1c(-c2ccc(O)cc2)coc2cc(O)cc(O)c12` [Genistein], the cell viability came out at 0.988.

Turning to `COc1nccc(-c2c(-c3ccc(F)cc3)ncn2C2CCC(O)CC2)n1` (configuration not stated), the cell viability turned out to be 1.06.

As for `Nc1cccc(-c2cc3c(Oc4cccc(O)c4)ncnc3[nH]2)c1`, the cell viability came to 1.03.

The molecule `CC(/C=C/C(=O)NO)=C\[C@@H](C)C(=O)c1ccc(N(C)C)cc1` [Trichostatin A] came in with a cell viability of 0.355.

Molecule `C[C@@H]1C[C@H]2O[C@@H]2/C=C\C=C\C(=O)Cc2c(Cl)c(O)cc(O)c2C(=O)O1` [radicicol] displayed a cell viability of 0.342.
